Our source for the Inhibition values is ChEMBL document CHEMBL4296182, “CO-ADD screening of NIH NCI Diversity Set V”.

For part of these data: Potency and affinity values are given separately.

In one assay the test system is Staphylococcus aureus. The experiment in a line: Antibacterial activity against Staphylococcus aureus MRSA ATCC 43300 (CO-ADD:GP_020); MIC in CAMBH media using NBS plates, by Resazurin F(560/590). Type of assay: functional. The settings on record: Concentration 20 uM, ASSAY_TEST Inhibition of Bacterial Growth, detection method Resazurin, Fluorescence (ex560/em590), MEDIA CAMHB, plate type 384well, CORNING #3640, time 18 hr. Background: Alamar Blue is a resazurin reagent that responds to reducing activity.

For a further assay, the system named is Acinetobacter baumannii. Nature of the assay: Antibacterial activity against Acinetobacter baumannii ATCC 19606 (CO-ADD:GN_034); MIC in CAMBH media using NBS plates, by Resazurin F(560/590). Type of assay: functional. The settings on record: Concentration 20 uM, ASSAY_TEST Inhibition of Bacterial Growth, detection method Resazurin, Fluorescence (ex560/em590), MEDIA CAMHB, plate type 384well, CORNING #3640, time 18 hr.

The subject of another assay is Escherichia coli. The experiment in a line: Antibacterial activity against Escherichia coli ATCC 25922 (CO-ADD:GN_001); MIC in CAMBH media using NBS plates, by Resazurin F(560/590). Type of assay: functional. To be noted: Concentration 20 uM, ASSAY_TEST Inhibition of Bacterial Growth, detection method Resazurin, Fluorescence (ex560/em590), MEDIA CAMHB, plate type 384well, CORNING #3640, time 18 hr.

A further assay has as its system Klebsiella pneumoniae. The settings on record: Concentration 20 uM; ASSAY_TEST Inhibition of Bacterial Growth; detection method Absorption (OD600); MEDIA CAMHB; plate type 384well; NBS; CORNING #3640; time 18 hr.
A further assay relates to Candida albicans. To be noted: 20 µM.
The test system of another assay is Cryptococcus neoformans. The settings on record: Concentration 20 uM; ASSAY_TEST Inhibition of Fungal Growth; detection method Resazurin; Absorption (OD600-OD570); plate type 384well; NBS; CORNING #3640.

One may read the Inhibition as the change of the read-out against control, counted positive when it falls. Consider `O=C(Nc1ccc(O)c(C(=O)O)c1)Oc1ccccc1`, for which the Inhibition with Staphylococcus aureus was 5.63%; with Acinetobacter baumannii, 12.9%; with Escherichia coli it was -6.34%; in the assay on Klebsiella pneumoniae, 11.35%; with Candida albicans, 5.9%; in the assay with Cryptococcus neoformans it was -2.46%.
Turning to `Brc1ccc(/N=N/c2ccc3ccccc3n2)cc1`, the Inhibition with Staphylococcus aureus was 10.21%; in the assay with Acinetobacter baumannii, 4.06%; in the assay on Escherichia coli, -16.68%; in the assay on Klebsiella pneumoniae, 5.4%; in the assay on Candida albicans, 5.16%; in the assay on Cryptococcus neoformans, 43.68%.
On to `O=[N+]([O-])c1ccc(NN=C(c2ccccc2)c2ccccc2)nc1`, for which the Inhibition with Staphylococcus aureus was 5.39%; with Acinetobacter baumannii, -2.58%; in the assay on Escherichia coli, 13.19%; in the assay on Klebsiella pneumoniae it was 5.05%; with Candida albicans, 3.51%; in the assay with Cryptococcus neoformans, -2.84%.
For the compound `COc1cc2c(=O)n3c4c(cccc4c2cc1OC)CC3`, the Inhibition with Staphylococcus aureus is 9.4%; in the assay on Acinetobacter baumannii, -8.34%; in the assay on Escherichia coli it was 13.88%; in the assay with Klebsiella pneumoniae, 1.26%; in the assay on Candida albicans, 1.37%; with Cryptococcus neoformans, -14.32%.
On to `CSC(=O)NC(=O)NC(=O)c1ccc([N+](=O)[O-])cc1`, for which the Inhibition was 9.19% with Staphylococcus aureus; 0.18% with Acinetobacter baumannii; 3.52% with Escherichia coli; 12.66% in the assay on Klebsiella pneumoniae; -0.48% in the assay with Candida albicans; 44.26% in the assay with Cryptococcus neoformans.
Turning to `C=CCN1CCN(c2ccncc2S(=O)(=O)N2CCN(C)CC2)CC1`, the Inhibition with Staphylococcus aureus was 11.93%; in the assay on Acinetobacter baumannii, 5.76%; in the assay with Escherichia coli, 5.47%; in the assay on Klebsiella pneumoniae, 7.93%; in the assay on Candida albicans, -0.33%; in the assay with Cryptococcus neoformans, -11.5%.
With `O=c1nc(Oc2ccccc2)nc2ncccn12`, the Inhibition in the assay on Staphylococcus aureus is 18.68%; in the assay with Acinetobacter baumannii it was 13.4%; with Escherichia coli, 27.8%; with Klebsiella pneumoniae it was 4.93%; in the assay with Candida albicans, 7.13%; with Cryptococcus neoformans it was -13.98%.
`O=[N+]([O-])c1ccc(Sc2ncccn2)c([N+](=O)[O-])c1`: the Inhibition with Staphylococcus aureus was -0.05%; with Acinetobacter baumannii it was -11.01%; in the assay on Escherichia coli, 5.58%; with Klebsiella pneumoniae, 8.38%; with Candida albicans it was 12.9%; with Cryptococcus neoformans, -3.06%.
Consider `CCc1ccc(CCN2C(=O)c3ccccc3C2=O)nc1`, for which the Inhibition is 9.03% in the assay on Staphylococcus aureus; 4.62% in the assay with Acinetobacter baumannii; -1.52% in the assay with Escherichia coli; 17.62% with Klebsiella pneumoniae; 2.59% in the assay on Candida albicans; -6.09% with Cryptococcus neoformans.
`Nc1cc(Nc2ccc(Br)cc2)nc(N)n1`: the Inhibition was 4.17% in the assay with Staphylococcus aureus; 10.22% in the assay with Acinetobacter baumannii; -12.19% with Escherichia coli; 18.33% with Klebsiella pneumoniae; 4.62% in the assay on Candida albicans; -4.88% in the assay with Cryptococcus neoformans.
Turning to `COc1ccc2c(n1)Sc1nc3ccccc3nc1N2`, the Inhibition in the assay on Staphylococcus aureus was 9.7%; in the assay with Acinetobacter baumannii it was -15.29%; with Escherichia coli, 7.15%; with Klebsiella pneumoniae it was 4.25%; in the assay on Candida albicans, 3.02%; in the assay on Cryptococcus neoformans, -8.75%.
Consider `O=C(CN1CCCC1)Nc1nc(-c2ccc(Cl)cc2)cs1`, for which the Inhibition was -2.74% in the assay with Staphylococcus aureus; 10.5% in the assay on Acinetobacter baumannii; -10.54% in the assay with Escherichia coli; 13.35% in the assay on Klebsiella pneumoniae; 4.21% in the assay with Candida albicans; -1.35% with Cryptococcus neoformans.
`CCc1nc(NC(C)(C)C)c2cnn(-c3ccccc3)c2n1`: the Inhibition with Staphylococcus aureus is 6.25%; in the assay with Acinetobacter baumannii, 2.78%; in the assay with Escherichia coli, 2.08%; in the assay on Klebsiella pneumoniae, 23.15%; with Candida albicans, 15.4%; with Cryptococcus neoformans it was -0.88%.
For the compound `Oc1nc2ccccc2n1C1=CCNCC1`, the Inhibition in the assay on Staphylococcus aureus was -11.2%; with Acinetobacter baumannii, -15.97%; with Escherichia coli, 0.33%; with Klebsiella pneumoniae it was 8.73%; in the assay with Candida albicans, 2.14%; in the assay on Cryptococcus neoformans, -5.4%.
Take `CCCCSc1cc(O)nc(N)n1`: the Inhibition with Staphylococcus aureus is -2.6%; with Acinetobacter baumannii it was -7.06%; in the assay with Escherichia coli, 16.01%; with Klebsiella pneumoniae, 10.64%; in the assay on Candida albicans, -1.45%; with Cryptococcus neoformans, -8.65%.
With `CC(=O)Nc1c(C)cc(OCC(=O)O)cc1C`, the Inhibition was 2.34% in the assay with Staphylococcus aureus; -5.79% in the assay with Acinetobacter baumannii; 3.28% in the assay with Escherichia coli; 20.93% with Klebsiella pneumoniae; 1.74% in the assay with Candida albicans; -9.89% in the assay on Cryptococcus neoformans.
Take `COc1ccc(C(=O)Oc2cccnc2O)cc1`: the Inhibition in the assay on Staphylococcus aureus is -4.34%; in the assay with Acinetobacter baumannii, 16.28%; in the assay with Escherichia coli it was -5.51%; with Klebsiella pneumoniae, 12.02%; in the assay with Candida albicans, 4.27%; with Cryptococcus neoformans it was -4.22%.
Take `CCn1c(=O)n(C)c2c(=O)n(C)c(=O)n(C)c21`: the Inhibition in the assay on Staphylococcus aureus was -2%; with Acinetobacter baumannii it was -10.53%; in the assay with Escherichia coli, 11.39%; in the assay with Klebsiella pneumoniae, 6.07%; in the assay on Candida albicans, -0.98%; in the assay with Cryptococcus neoformans, -11.25%.
Take `CCOC(=O)C1C(=O)C(=O)N(C(C)C)C1C(=O)OCC` (stereo not given): the Inhibition in the assay on Staphylococcus aureus was 9.9%; in the assay on Acinetobacter baumannii, 14.67%; in the assay with Escherichia coli it was -8.18%; with Klebsiella pneumoniae, 12.15%; in the assay on Candida albicans, 4.37%; with Cryptococcus neoformans it was 17.48%.
On to `Nc1ccc(/N=N/c2ccc(O)cc2)c(N)n1`, for which the Inhibition in the assay with Staphylococcus aureus is -3.88%; in the assay on Acinetobacter baumannii, -10.7%; in the assay on Escherichia coli, 0%; in the assay on Klebsiella pneumoniae, 0.93%; with Candida albicans it was 0.86%; with Cryptococcus neoformans, -14.36%.
Consider `Cc1cccc(C(O)C(O)c2cccc(C)n2)n1` (stereo not given), for which the Inhibition with Staphylococcus aureus is 7.22%; in the assay on Acinetobacter baumannii, -14.61%; in the assay with Escherichia coli, 8.35%; in the assay on Klebsiella pneumoniae, 7.91%; in the assay on Candida albicans, 0.07%; in the assay with Cryptococcus neoformans, -7.77%.
For `NC(=O)SCC(=O)Nc1ccccc1C(=O)O`, the Inhibition was 2.18% with Staphylococcus aureus; 6.48% in the assay on Acinetobacter baumannii; -0.39% in the assay on Escherichia coli; 23.65% in the assay on Klebsiella pneumoniae; 9.98% in the assay with Candida albicans; -3.81% in the assay with Cryptococcus neoformans.
As to `N#Cc1c(N)nc(N)nc1Nc1ccc(Br)cc1`, the Inhibition was 13.29% in the assay on Staphylococcus aureus; -8.2% in the assay with Acinetobacter baumannii; -5.32% in the assay on Escherichia coli; 20.88% with Klebsiella pneumoniae; 2.67% in the assay on Candida albicans; -16.04% in the assay on Cryptococcus neoformans.
Consider `CN(C)S(=O)(=O)Nc1cccc(Br)c1`, for which the Inhibition in the assay on Staphylococcus aureus is 1.46%; in the assay on Acinetobacter baumannii, -10.63%; in the assay with Escherichia coli, 3.48%; in the assay on Klebsiella pneumoniae, 2.53%; in the assay with Candida albicans, 4.88%; with Cryptococcus neoformans, 43.58%.
`Clc1[nH]cnc2nccc1-2`: the Inhibition was 1.4% in the assay with Staphylococcus aureus; -14.17% in the assay with Acinetobacter baumannii; 0.3% in the assay on Escherichia coli; 29.26% in the assay with Klebsiella pneumoniae; 1.22% with Candida albicans; -2.5% with Cryptococcus neoformans.
